Measured values published in PubChem BioAssay (EPA / NIEHS).
“And” between values parts separate entries of the source, which are not always exact repeats. Equal values may be shown once. Records with an inconclusive call do not appear. More than one record can exist for a structure, and the calls need not agree. The source made the active and inactive calls. How the source made its calls, unless noted: active means hit-call score of the fitted dose curve at least 0.9, where 1 is the maximum; inactive means score below 0.9.

Tests used:
[1] = CCTE_Shafer_MEA_dev_per_burst_spike_percent: CCTE's Neural Network Formation Assay for Percent of Spikes in a Burst, Shafer Lab (AID 2284032);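 on AC50: fitted as a decrease in burst spike percentage below DMSO baseline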
How it was run: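 Value is trapezoidal AUC over recordings on days 5, 7, 9 and 12 of the well-mean fraction of spikes falling in single-electrode bursts; rat cortical cultures exposed continuously from plating, treatment renewed DIV 5 and 9, fitted downward against DMSO.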

[2] = CCTE_Shafer_MEA_dev_active_electrodes_number: CCTE's Neural Network Formation Assay for Number of Active Electrodes, Shafer Lab (AID 2284040; active means hit-call score of the fitted dose curve at least 0.9, where 1 is the maximum;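 on AC50: potency for loss of active electrodes versus DMSO so lower counts are hits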)
How it was run: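 Developing rat cortical networks on MEAs, exposed DIV 0–12. Value is the AUC of active-electrode counts (≥5 spikes/min) from days 5, 7, 9, 12, relative to DMSO.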

[3] = CCTE_Shafer_MEA_dev_burst_rate: CCTE's Neural Network Formation Assay for Burst Rate, Shafer Lab (AID 2284042);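 on AC50: potency for loss of burst rate below DMSO control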
How it was run: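 Developmental network assay measuring how 12-day exposure of rat cortical neuron cultures alters bursting on extracellular MEA recordings. Values are AUC of well-mean burst rate across four recording days, relative to DMSO vehicle.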

[4] = CCTE_Shafer_MEA_dev_bursting_electrodes_number: CCTE's Neural Network Formation Assay for Number of Bursting Electrodes, Shafer Lab (AID 2284043; active means hit-call score of the fitted dose curve at least 0.9, where 1 is the maximum;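 on AC50: potency is for loss of bursting electrodes relative to DMSO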)
How it was run: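 Counted: electrodes with burst rate ≥1 per 2 min in each well. Cells: primary rat cortex, 1.5 x 10^5/well, on 16-electrode MEA wells. Exposure: DIV 0–12, compound renewed DIV 5 and 9. Recording days 5, 7, 9, 12; AUC vs DMSO baseline.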

[5] = CCTE_Shafer_MEA_dev_per_burst_interspike_interval: CCTE's Neural Network Formation Assay for Burst Interspike Interval, Shafer Lab (AID 2284044);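 on AC50: potency for a decrease of within-burst interspike interval below DMSO level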
How it was run: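 Mean interspike interval within single-electrode bursts, averaged over bursting electrodes, from rat cortical cultures on MEA plates recorded on days 5, 7, 9 and 12. Continuous compound exposure from plating; trapezoidal AUC fitted downward relative to DMSO.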

[6] = CCTE_Shafer_MEA_dev_burst_duration_mean: CCTE's Neural Network Formation Assay for Mean Burst Duration, Shafer Lab (AID 2284045);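 on AC50: curve fitted for loss meaning shorter burst duration than DMSO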
How it was run: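 Network-formation assay in primary rat cortical neurons; treatment spans twelve days of development. Mean burst duration per well is integrated by trapezoidal AUC and fitted in the loss-of-signal direction against DMSO baseline.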

[7] = CCTE_Shafer_MEA_dev_interburst_interval_mean: CCTE's Neural Network Formation Assay for Mean Interburst Interval, Shafer Lab (AID 2284046);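 further: well-mean interburst interval of bursting electrodes as AUC over four recording days; curve fitted for decrease in interburst interval relative to DMSO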
How it was run: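 Network formation assay in primary rat cortical cultures, exposed from DIV 0 to 12. Mean interburst interval per well, integrated as AUC over four recordings.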

[8] = CCTE_Shafer_MEA_dev_inter_network_spike_interval_mean: CCTE's Neural Network Formation Assay for Mean Inter-network Spike Interval, Shafer Lab (AID 2284047);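 on AC50: potency for a decrease in mean inter-network spike interval below DMSO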
How it was run: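 Compound was given at plating to primary rat cortical neurons and renewed with full medium changes on DIV 5 and 9. Extracellular activity was recorded on days 5, 7, 9, 12; AUC values were fitted for loss relative to DMSO control.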

[9] = CCTE_Shafer_MEA_dev_network_spike_number: CCTE's Neural Network Formation Assay for Number of Network Spikes, Shafer Lab (AID 2284048);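 further: synchronized bursts across electrodes counted on days 5 7 9 12 and integrated as AUC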;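 on AC50: fit as a loss of signal meaning fewer network spikes than DMSO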
How it was run: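 Extracellular recordings from 16-electrode wells track network formation in rat cortical cultures under continuous treatment from plating. The endpoint is network spike number, expressed as AUC across DIV 5–12 relative to DMSO vehicle.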

[10] = CCTE_Shafer_MEA_dev_network_spike_peak: CCTE's Neural Network Formation Assay for Mean Number of Electrodes in Network Spike, Shafer Lab (AID 2284049);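 on AC50: fitted for loss of signal meaning fewer electrodes in network spikes than DMSO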
How it was run: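 Continuous 12-day exposure of rat cortical cultures, starting at plating, on MEA plates. Endpoint: electrodes participating in network-spike peaks, AUC across DIV 5–12, DMSO as negative control.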

[11] = CCTE_Shafer_MEA_dev_spike_duration_mean: CCTE's Neural Network Formation Assay for Mean Spike Duration, Shafer Lab (AID 2284051);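 further: mean network spike duration pooled as area under curve over DIV 5 to 12 recordings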;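 on AC50: potency for a decrease in mean network spike duration versus DMSO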
How it was run: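 With DMSO as baseline, loss of mean network spike duration was scored from extracellular recordings of rat cortical neurons on MEA plates. Exposure spanned plating to DIV 12; the four recording days were collapsed into one AUC value.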

[12] = CCTE_Shafer_MEA_dev_network_spike_duration_std: CCTE's Neural Network Formation Assay for Standard Deviation of Network Spike Duration, Shafer Lab (AID 2284052);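 further: area under curve of spike duration SD across recording days 5 to 12; hits are decreases in network spike duration SD versus DMSO vehicle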
How it was run: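 Developing networks of rat cortical neurons were exposed over twelve days in vitro on 48-well MEA plates. Trapezoidal AUC of recordings (DIV 5–12) was analysed for signal loss relative to DMSO vehicle.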

[13] = CCTE_Shafer_MEA_dev_per_network_spike_spike_number_mean: CCTE's Neural Network Formation Assay for Mean Number of Spikes in a Network Spike, Shafer Lab (AID 2284053)
How it was run: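 First, rat cortical cells (1.5 x 10^5/well) were seeded onto MEA wells; second, dosing began at plating and was refreshed on DIV 5 and 9; finally, network-spike spike counts across DIV 5–12 were summarized as AUC.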

[14] = CCTE_Shafer_MEA_dev_per_network_spike_spike_percent: CCTE's Neural Network Formation Assay for Percent of Spikes in a Network Spike, Shafer Lab (AID 2284054)
How it was run: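 Developing networks of rat cortical neurons are dosed at day 0 and recorded extracellularly four times up to day 12. The endpoint is the area under the curve of percent spikes in network spikes, fitted in the negative direction relative to DMSO.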

[15] = UKN5_HCS_SBAD2_cell_viability: Viability Assessment in the University of Konstanz (UKN) Leist Lab Neurite Outgrowth Assay in human iPSC-derived immature Dorsal Root Ganglia Neurons (UKN5) (AID 2284056)
How it was run: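 iPSC-derived immature peripheral neurons (SBAD2) seeded on Matrigel with CHIR99021, SU5402 and DAPT, dosed 1 h later for 24 h. Viability from Hoechst H-33342 and calcein-AM live staining, high-content imaging; bidirectional fit versus DMSO.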

[16] = CCTE_Deisenroth_AIME_384WELL_CTox_Active: Cytotoxicity Assessment (CTOX) in CCTE's 384-well Estrogen Receptor Transactivation Assay with AIME metabolic competence (metabolism positive), Deisenroth Lab (AID 2284037; active means hit-call score of the fitted dose curve at least 0.9, where 1 is the maximum;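 further: chemicals first conditioned 2 h by alginate-bound induced rat liver S9 before cells; activity means signal loss indicating cell death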)
How it was run: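 VM7Luc4E2 breast cells received medium pre-incubated 2 h with chemical over alginate microspheres holding induced male Sprague Dawley rat liver S9; viability read 24 h later by protease-substrate fluorescence. Loss of signal, bidirectional fit, 0.002–200 uM.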

[17] = target: Estrogen receptor (Homo sapiens) (UniProt P03372); assay: CCTE_Deisenroth_AIME_384WELL_LUC_Inactive: CCTE's 384-well Estrogen Receptor Transactivation Assay without AIME metabolic competence (ERTA luciferase; metabolism negative), Deisenroth Lab (AID 2284038; active means hit-call score of the fitted dose curve at least 0.9, where 1 is the maximum;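 further: hits raise estrogen receptor luciferase signal so potencies reflect agonists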)
How it was run: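 Metabolism-negative mode: AIME lids stamped in alginate-water, no hepatic S9. 2 h chemical incubation → medium onto VM7Luc4E2 ERTA, 24 h. Readout luciferase luminescence; gain-of-signal fit vs 17beta-estradiol. Conc. 0.002 - 200 uM.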

[18] = target: Estrogen receptor (Homo sapiens) (UniProt P03372); assay: CCTE_Deisenroth_AIME_384WELL_LUC_Shift: CCTE's 384-well Estrogen Receptor Transactivation Assay with AIME metabolic competence data shift (ERTA luciferase; difference in metabolism positive and negative), Deisenroth Lab (AID 2284041);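 further: shift is response with S9 minus without S9 so positive means metabolism raised ER signal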
How it was run: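 Here, parent compounds undergo 2 h phase I metabolism by PB/BNF-induced rat S9 before 24 h transactivation in VM7Luc4E2 cells; the curve models S9-positive minus S9-negative response over a 10-point series.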

[19] = CCTE_Deisenroth_AIME_384WELL_CTox_Inactive: Cytotoxicity Assessment (CTOX) in CCTE's 384-well Estrogen Receptor Transactivation Assay without AIME metabolic competence (metabolism negative), Deisenroth Lab (AID 2284039; active means hit-call score of the fitted dose curve at least 0.9, where 1 is the maximum;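 further: cell viability via live-cell protease substrate cleaved to fluorescent probe; cells exposed 24 h to medium preincubated 2 h with alginate-water beads without S9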)
How it was run: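 Fluorescence from a live-cell protease substrate, read after 24 h in VM7Luc4E2 cells, indicated viability. Test medium came from a 2 h AIME step without hepatic S9 (alginate-water microspheres); concentrations spanned 0.002 - 200 uM, single technical replicate per run.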

Measured: AC50

Estrogen receptor (Homo sapiens), sequence (P03372 whole entry, looked up): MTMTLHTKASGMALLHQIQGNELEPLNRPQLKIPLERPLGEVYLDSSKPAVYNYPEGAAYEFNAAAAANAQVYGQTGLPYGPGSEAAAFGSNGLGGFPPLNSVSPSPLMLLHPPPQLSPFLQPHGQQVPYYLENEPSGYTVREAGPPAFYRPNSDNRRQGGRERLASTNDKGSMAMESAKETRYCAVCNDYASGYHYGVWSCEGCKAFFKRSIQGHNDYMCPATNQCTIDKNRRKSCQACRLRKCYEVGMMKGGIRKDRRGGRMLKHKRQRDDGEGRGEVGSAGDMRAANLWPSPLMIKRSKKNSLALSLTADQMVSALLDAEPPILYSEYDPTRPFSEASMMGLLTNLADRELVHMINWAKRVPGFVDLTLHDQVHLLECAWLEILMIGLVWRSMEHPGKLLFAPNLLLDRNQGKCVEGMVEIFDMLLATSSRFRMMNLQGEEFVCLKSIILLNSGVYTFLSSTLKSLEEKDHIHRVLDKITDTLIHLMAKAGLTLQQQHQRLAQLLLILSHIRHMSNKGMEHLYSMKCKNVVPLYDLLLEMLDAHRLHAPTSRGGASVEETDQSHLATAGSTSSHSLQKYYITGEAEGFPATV

Oc1c(Cl)cc(Cl)c(Cl)c1Cc1c(O)c(Cl)cc(Cl)c1Cl
active: [1] 1.16 µM and 954 nM | [2] 1.02 µM and 1.07 µM | [3] 976 nM and 688 nM | [4] 919 nM and 769 nM | [5] 2.04 µM and 2.61 µM | [6] 1.19 µM and 2.59 µM | [7] 2.62 µM and 2.86 µM | [8] 0.0601 µM | [9] 830 nM and 526 nM | [10] 1.19 µM and 1.83 µM | [11] 1.66 µM and 1.35 µM | [12] 972 nM and 727 nM | [13] 809 nM and 929 nM | [14] 1.03 µM and 842 nM | [15] 73.5 µM
inactive: [8]

O=C1NC2NC(=O)NC2N1 (stereo not drawn)
inactive: [16]

CS(=O)(=O)OCCCCOS(C)(=O)=O
not listed: [15] | [16] | [19]
inactive: all other assays above

COCCOCCOCCO
not listed: [15] | [17] | [18]
inactive: all other assays above

COCCc1ccc(OCC(O)CNC(C)C)cc1 (stereo not drawn)
not listed: [15] | [16] | [17] | [18] | [19]
inactive: all other assays above
